40 compounds from PubChem BioAssay (Tox21) can be followed below.

The structures appear in SMILES notation. Results filed as inconclusive are left out. Activity calls are given as the source filed them. The call rests on the fitted dose curve; in most records, active means well fitted cell-killing curve with a large enough effect in the repeat runs; inconclusive means weak or mixed curves, or effect the other way; inactive means no such curve, though single readings can be large or run the other way.
On the % scale 0 is the no-effect control and ±100 the full control effect; potency means the concentration at half of the fitted maximal effect.

This test in a line: qHTS assay to identify small molecule antagonists of the peroxisome proliferator-activated receptor gamma (PPARg) signaling pathway - cell viability counter screen (AID 743194). Further: nearly all actives have a fitted effect of over 55% in size. The settings on record: PPARg-bla HEK293H viability, CellTiter-Glo luminescence, 17 h, co-treated with 50 nM rosiglitazone; series mostly up to 62.6 µM; activity change, negative = cytotoxicity: at the top concentration. An excerpt:
U.S. Tox21 Program National Center for Advancing Translational Sciences [NCATS] NIH Chemical Genomics Center [NCGC] U.S. Environmental Protection Agency [EPA] National Institutes of Environmental Health Sciences [NIEHS] National Toxicology Program [NTP] U.S. Food and Drug Administration [FDA] Tox21 Assay Overview: The peroxisome proliferator-activated receptors (PPARs) are lipid-activated transcription factors of the nuclear receptor superfamily with three distinct subtypes namely PPAR alpha, PPAR delta (also called PPAR beta) and PPAR gamma (PPARg). All these subtypes heterodimerize with Retinoid X receptor (RXR) and these heterodimers regulate transcription of various genes. PPAR-gamma receptor (glitazone receptor) is involved in the regulation of glucose and lipid metabolism. To identify the compounds that activate PPAR-gamma signaling, GeneBLAzer PPAR gamma UAS-bla HEK293H cell line (Invitrogen, Carlsbad, CA, USA) containing a beta-lactamase reporter gene under the control of an Upstream Activator Sequence (UAS) was used to screen the Tox21 compound library. The cytotoxicity of the Tox21 compound library against the PPARg-bla cell line was tested in parallel by measuring the cell viability using CellTiter-Glo assay in the same wells.
Tox21 Assay Protocol Summary: PPARg-bla cells were dispensed at 3000 cells/5uL/well in 1536-well black wall/clear bottom plates using a Multidrop Combi (Thermo Fisher Scientific, Waltham, MA) dispenser. After the assay plates were incubated at 37 C and 5% CO2 for 5 h, 23 nL of compounds dissolved in DMSO, positive controls or DMSO only was transferred to the assay plate by a Pintool station (Kalypsys, San Diego, CA), followed by addition of 1ul Rosiglitazone (50 nM, final concentration in the wells). The assay plates were incubated at 37 C for 17 h, and then 1 uL of LiveBLAzerTM B/G FRET substrate was added using a Bioraptr Flying Reagent Dispenser (FRD) workstation (Beckman Coulter, Indianapolis, IN, USA). The assay plates were incubated at room temperature for 1 h and fluorescence intensity was measured by an Envision plate reader (PerkinElmer, Shelton, CT). For cell viability readout that measures cytotoxicity, 4 ul/well of CellTiter-Glo reagent was added into the assay plates using a Flying Reagent Dispenser. After 30 min incubation at room temperature, the luminescence intensity in the plates was measured using a ViewLux plate reader (PerkinElmer).
On the technique in general: In qHTS, concentration-response curves come from the screen itself.
As for `Oc1ccc2c(c1)OCO2`, the “activity change, negative = cytotoxicity” value is 6.51% (inactive).

`CC1=CC(=O)/C(=C(/C)O)C(=O)O1`: the “activity change, negative = cytotoxicity” value is 1.67% (inactive).

`CCN(CC)CCOC(=O)C1(c2ccccc2)CCCC1`: the “activity change, negative = cytotoxicity” value is 0.764% (inactive).

With `CCOC(=O)C1=C(C)NC(C)=C(C(=O)OC)C1c1cccc([N+](=O)[O-])c1` (stereo not given), the “activity change, negative = cytotoxicity” value is 17.7% (inactive).

Take `C[C@@H](C1=C(CCN(C)C)Cc2ccccc21)c1ccccn1`: the “activity change, negative = cytotoxicity” value is 0.162% (inactive).

In the case of `Cc1ccc(C(=O)C(C)CN2CCCCC2)cc1` (stereo not given), the “activity change, negative = cytotoxicity” value is -9.75% (inactive).

As to `CCCCCOC(=O)c1ccc(O)cc1`, the “activity change, negative = cytotoxicity” value was -0.0523% [at 81.1 µM] (inactive).

In the case of `COC(Cc1ccccc1)OC`, the “activity change, negative = cytotoxicity” value is 17.3% (inactive).

`CCc1nn(C2CCCCC2)c2cc(C3(C#N)CCC(C(=O)O)CC3)ccc12` (stereo not given): the “activity change, negative = cytotoxicity” value was 3.47% (inactive).

Regarding `C=CC(=O)OCC(C)OCC(C)OCC(C)OC(=O)C=C` (stereo not given), the “activity change, negative = cytotoxicity” value is -21.8% (inactive).

In the case of `CCN(CCO)CCCC(C)Nc1ccnc2cc(Cl)ccc12` (stereo not given), the activity change, negative = cytotoxicity is 0.825% [at 5.95 µM] (inactive).

Regarding `CC(=O)Nc1ccc(/C=N/NC(N)=S)cc1`, the “activity change, negative = cytotoxicity” value is 0.672% (inactive).

As for `CCCCOC(=O)/C=C\C(=O)OCCCC`, the “activity change, negative = cytotoxicity” value was 11% [at 81.1 µM] (inactive).

As to `CCCCCCCCCCCCCCC1CO1` (stereo not given), the “activity change, negative = cytotoxicity” value was 0.256% (inactive).

Turning to `O=C(c1ccccc1)c1ccc2n1CCC2C(=O)O` (stereo not given), the “activity change, negative = cytotoxicity” value is 6.17% (inactive).

For `c1ccc(-c2nc[nH]c2-c2ccccc2)cc1`, the “activity change, negative = cytotoxicity” value was -5.11% (inactive).

As for `CCCCCc1ccc(N)cc1`, the “activity change, negative = cytotoxicity” value is -24.7% (inactive).

Take `O=C(O)Cc1sc(-c2ccccc2)nc1-c1ccc(Cl)cc1`: the “activity change, negative = cytotoxicity” value was -0.485% (inactive).

Regarding `CC(=O)OCCc1ccccc1`, the “activity change, negative = cytotoxicity” value was -27% (inactive).

For `COCCO`, the “activity change, negative = cytotoxicity” value is 1.29% (inactive).

As for `Nc1nc(CC(=O)O)cs1`, the “activity change, negative = cytotoxicity” value is -12.7% [at 81.1 µM] (inactive).

With `Cn1c(NCCN(CCO)CCCc2ccc([N+](=O)[O-])cc2)cc(=O)n(C)c1=O`, the “activity change, negative = cytotoxicity” value is -6.29% (inactive).

Take `CC(Cc1cccc(C(F)(F)F)c1)NCCOC(=O)c1ccccc1` (stereo not given): the Potency is 23.7 µM (active).

For `CCCCCC/C=C/C=O`, the “activity change, negative = cytotoxicity” value was -20.8% (inactive).

For the compound `CCOc1nc2cccc(C(=O)O)c2n1Cc1ccc(-c2ccccc2-c2nn[nH]n2)cc1`, the “activity change, negative = cytotoxicity” value is 4.05% (inactive).

With `CCCCC(CC)COCCCN` (stereo not given), the “activity change, negative = cytotoxicity” value was -2.2% (inactive).

For the compound `C=C(C)C(=O)OCCOc1ccccc1`, the “activity change, negative = cytotoxicity” value was 20.3% (inactive).

For the compound `O=C=NC1CCC(CC2CCC(N=C=O)CC2)CC1` (stereo not given), the “activity change, negative = cytotoxicity” value was -0.232% (inactive).

As to `COc1ccc2[nH]c(S(=O)Cc3ncc(C)c(OC)c3C)nc2n1` (stereo not given), the “activity change, negative = cytotoxicity” value was 8.8% (inactive).

As to `C[C@H](CCC(=O)O)[C@H]1CC[C@H]2[C@@H]3[C@H](O)C[C@@H]4C[C@H](O)CC[C@]4(C)[C@H]3CC[C@]12C`, the “activity change, negative = cytotoxicity” value was -19.1% (inactive).

Consider `NC1CCN(c2nc3c(cc2F)c(=O)c(C(=O)O)cn3-c2ccc(F)cc2F)C1` (stereo not given), for which the “activity change, negative = cytotoxicity” value was -7.89% (inactive).

`CC(=O)[C@@]1(O)CC[C@H]2[C@@H]3C[C@H](C)C4=CC(=O)CC[C@]4(C)[C@H]3CC[C@@]21C`: the “activity change, negative = cytotoxicity” value was 0.199% (inactive).

`O=C1c2cccc(O)c2C(=O)c2c(O)cc(CO)cc21`: the “activity change, negative = cytotoxicity” value is -0.485% (inactive).

Turning to `Nc1cnn([C@@H]2O[C@H](CO)[C@@H](O)[C@H]2O)c(=O)n1`, the “activity change, negative = cytotoxicity” value is -20.3% (inactive).

With `Cc1cccc(Oc2ccccc2)c1`, the “activity change, negative = cytotoxicity” value is 20.2% (inactive).

In the case of `CCCCCCCCCCCCCCCC(=O)OC/C=C(C)/C=C/C=C(C)/C=C/C1=C(C)CCCC1(C)C`, the “activity change, negative = cytotoxicity” value was 0.69% (inactive).

With `O=C1Nc2cc(Cl)ccc2Oc2ccccc21`, the “activity change, negative = cytotoxicity” value is -1.29% (inactive).

As to `CCOC(=S)SSC(=S)OCC`, the “activity change, negative = cytotoxicity” value is 0.731% (inactive).

As for `COC(=O)CSc1cc(N=c2sc(=O)n3n2CCCC3)c(F)cc1Cl`, the “activity change, negative = cytotoxicity” value was 8.76% (inactive).

`CC(C(=O)O)c1ccc(C(=O)c2ccccc2)s1` (stereo not given): the “activity change, negative = cytotoxicity” value is -1.52% (inactive).
